{"source": "PubChem BioAssay AID624483", "about": "(NMMLSC, 2012)", "note": "Screen size: about 360,000 compounds; about 11,000 (3.1%) were called active. Not shown: some 2% with an inconclusive outcome. This excerpt belongs to a sample that is enriched for actives. Unmarked numbers belong to inactive results. No stated cut-off is given here; in the data, active means fluorescence intensity above about 16000; inconclusive means no clear call, values can overlap the other calls; inactive means below that."}
{"assay": "counter-screen for toxin protease inhibitors: compound fluorescence, primary screen, artefact control for toxin protease inhibitor project, biochemical, multiplex microsphere, HTS (AID 624483)", "conditions": "compound autofluorescence counterscreen, microsphere flow cytometry; hits give high values"}
{"smiles": "Cc1sc2nc(CC(N)=O)[nH]c(=O)c2c1-c1ccccc1", "fluorescence intensity": 2450}
{"smiles": "C=C(C)Cn1c(N2CCN(CC)CC2)nc2c1c(=O)[nH]c(=O)n2C", "fluorescence intensity": 4600}
{"smiles": "NS(=O)(=O)c1ccc(CCNC(=O)COC(=O)COc2cccc(C(F)(F)F)c2)cc1", "fluorescence intensity": 4060}
{"smiles": "COc1ccccc1N1CCN(Cc2cc(OC)c3c(c2)OCO3)CC1", "fluorescence intensity": 3350}
{"smiles": "CCCNC(=O)CCc1c(C)nc2c(c(C)nn2-c2ccc(C)cc2)c1C", "fluorescence intensity": 3860}
{"smiles": "O=C(CCNC(=O)c1ccc(Cl)cc1)NC1CCCc2ccccc21", "note": "(centres undefined)", "fluorescence intensity": 5920}
{"smiles": "COc1ccc(C(=O)C(C)OC(=O)c2cccc(S(=O)(=O)Nc3c(C)n(C)n(-c4ccccc4)c3=O)c2)cc1", "note": "(centres undefined)", "fluorescence intensity": 3490}
{"smiles": "Cc1ccc(-n2c(CNc3ccc(F)cc3)nnc2SCC(=O)N2CCOCC2)cc1", "fluorescence intensity": 4740}
{"smiles": "COCc1[nH]nc2c1C(C1C=CCCC1)C(C#N)=C(N)O2", "note": "(centres undefined)", "fluorescence intensity": 11600}
{"smiles": "COc1ccc(/C=C2/CCCc3ccccc3C2=O)cc1", "fluorescence intensity": 3030}
{"smiles": "CC1CCCCC1NC(=O)CSc1nnc(-c2ccncc2)n1CCCN(C)C", "note": "(centres undefined)", "fluorescence intensity": 4240}
{"smiles": "O=C(NCCc1ccccn1)c1cccnc1Oc1ccc(Cl)cc1", "fluorescence intensity": 5560}
{"smiles": "COCCCn1c(SCc2cccc(OC)c2)nc2cc(OC)c(OC)cc2c1=N", "fluorescence intensity": "23400 (active)"}
{"smiles": "COCCCn1c(=O)/c(=C/c2ccccc2OC(C)C)s/c1=C(\\C#N)C(=O)Nc1ccc(C(=O)O)cc1", "fluorescence intensity": 4090}
{"smiles": "Cc1ccc(-c2nc(C)sc2CC(=O)OCC(=O)Nc2c(F)cccc2F)cc1", "fluorescence intensity": 2600}
{"smiles": "CCCCNC(=O)CCNC(=O)c1ccc(C(C)(C)C)cc1", "fluorescence intensity": "20300 (active)"}
{"smiles": "NC(=O)CSc1c[nH]c2ccccc12", "fluorescence intensity": "20300 (active)"}
{"smiles": "CC1(C(=O)Nc2cccc3c2CCCC3)CCN1C(=O)C1(c2ccccc2)CC1", "note": "(centres undefined)", "fluorescence intensity": 3760}
{"smiles": "COc1ccc(NC(=O)C2(C)Cc3c(-c4cccc(NC(C)=O)c4)ccnc3O2)cc1", "note": "(centres undefined)", "fluorescence intensity": 3560}
{"smiles": "CC(C)(C)NC(=O)c1cc(NC(=O)c2ccco2)cc(NC(=O)c2ccco2)c1", "fluorescence intensity": 3040}
{"smiles": "O=C(c1c(F)cccc1F)N1CCN(S(=O)(=O)c2ccc3c(c2)OCCO3)CC1", "fluorescence intensity": 4100}
{"smiles": "Cc1ccc(S(=O)(=O)CCC(=O)OCC(=O)NCCc2ccc(S(N)(=O)=O)cc2)cc1", "fluorescence intensity": 5910}
{"smiles": "O=C(OCC(=O)N1CCCCCC1)c1ccc(Cl)nc1", "fluorescence intensity": 3860}
{"smiles": "CC(C)C1C(=O)N(Cc2cn(CCC3OCCO3)nn2)CCS(=O)(=O)N1Cc1ccc(-c2ccccc2C(F)(F)F)cc1", "note": "(centres undefined)", "fluorescence intensity": 5850}
{"smiles": "COC(=O)[C@@]1(Cc2ccc(F)cc2)[C@H]2c3cc(C(=O)N4CCCC4)n(Cc4ccc(OC(F)(F)F)cc4)c3C[C@H]2CN1C(=O)c1ccccc1", "fluorescence intensity": 4360}
{"smiles": "COc1cccc(N(CC(=O)NC2CCCC2)C(=O)Cn2nnc(-c3ccc(C)cc3)n2)c1", "fluorescence intensity": "20000 (active)"}
{"smiles": "O=S(=O)(N1CCOCC1)N1CCN(c2ccccc2F)CC1", "fluorescence intensity": 6290}
{"smiles": "CC(C)CCn1c(CN(C)Cc2ccccc2)nc2c1c(=O)n(C)c(=O)n2C", "fluorescence intensity": "21400 (active)"}
{"smiles": "Cn1c(=O)[nH]c(=O)c2c1nc(N(CCO)Cc1ccccc1)n2Cc1ccccc1Cl", "fluorescence intensity": "19800 (active)"}
{"smiles": "CC(C)(C)NS(=O)(=O)c1ccc(NC(=O)C2CCCO2)cc1", "note": "(centres undefined)", "fluorescence intensity": 3950}
{"smiles": "COc1ccc(OC)c(NC(=O)Cc2cccs2)c1", "fluorescence intensity": 3820}
{"smiles": "O=C(NCC1CCCO1)c1cc2c(s1)CCCC2", "note": "(centres undefined)", "fluorescence intensity": 8290}
{"smiles": "CN(C)CCNC(=O)C(C(=O)c1ccccc1)n1ccccc1=O", "note": "(centres undefined)", "fluorescence intensity": "23600 (active)"}
{"smiles": "CCCS(=O)(=O)Nc1c(C(=O)O)[nH]c2ccccc12", "fluorescence intensity": 10100}
{"smiles": "COc1ccc(OC)c(C(=O)c2ccc(C(=O)N3CCN(Cc4csc(C)n4)CC3)cc2)c1", "fluorescence intensity": 4240}
{"smiles": "Cc1ccc(C)c(N2C(=O)CS/C2=N\\NC(=O)c2ccccc2Cl)c1", "fluorescence intensity": 9520}
{"smiles": "COc1ccc(-c2nnc(-c3ccc4ccccc4c3)o2)cc1", "fluorescence intensity": 3860}
{"smiles": "CC(=O)Nc1cc(-c2ccccc2N(C)C)cn2c(-c3ccc(F)c(Cl)c3)cnc12", "fluorescence intensity": 3420}
{"smiles": "Cc1cccc2sc(N(CCCN(C)C)C(=O)CCS(=O)(=O)c3ccccc3)nc12", "fluorescence intensity": "32000 (active)"}
{"smiles": "O=C(OCc1cn(-c2ccc(Cl)c(Cl)c2)nn1)c1ccccc1Cl", "fluorescence intensity": "23100 (active)"}
{"smiles": "CCn1c(=O)cc(SCC(=O)NCCC2=CCCCC2)c2ccccc21", "fluorescence intensity": 2540}
{"smiles": "CN(C)C(=O)c1cccc(-c2cnc3sc(NCc4ccc5c(c4)OCO5)nn23)c1", "fluorescence intensity": 3900}
{"smiles": "COc1ccc(CN2CCN(Cc3ccc(OC)c(OC)c3OC)CC2)cc1", "fluorescence intensity": 3740}
{"smiles": "COCCCNC(=O)c1cccc2c(-c3ccc(O)c(OC)c3)coc12", "fluorescence intensity": 3660}
{"smiles": "COC(=O)c1ccc(S(=O)(=O)N2CCc3ccccc3C2)cc1", "fluorescence intensity": 3480}
{"smiles": "COc1ccc(S(=O)(=O)NC(=O)C2(C)CCN2C(=O)COc2ccc(Cl)cc2)cc1", "note": "(centres undefined)", "fluorescence intensity": 3840}
{"smiles": "O=C(CSC1=Nc2ccccc2C2=NC(c3ccccc3)C(=O)N12)NCC1CCCO1", "note": "(centres undefined)", "fluorescence intensity": 2380}
{"smiles": "O=C(NCc1ccc(F)cc1)c1cc(C2CCCCN2C(=O)c2cccs2)on1", "note": "(centres undefined)", "fluorescence intensity": 3580}
{"smiles": "COC(=O)[C@@]1(Cc2ccc(F)cc2)[C@H]2c3cc(C(=O)N(C)C)n(CCc4c[nH]c5ccc(OC)cc45)c3C[C@H]2CN1C(=O)c1ccccc1", "fluorescence intensity": 6230}
{"smiles": "O=C1NC[C@H](CCCCN2CCN(CCc3ccccc3)C(=O)C2=O)N(CC2CCCCC2)C1=O", "fluorescence intensity": 5200}
{"smiles": "Cc1ccc(NC(=O)CNCc2ccccn2)cc1S(=O)(=O)N(C)C", "fluorescence intensity": 4460}
{"smiles": "C=CCSc1nc(Cc2ccc(Cl)cc2)nc2ccccc12", "fluorescence intensity": "23600 (active)"}
{"smiles": "C=CCNC(=O)CC12CC3CC(C1)CC(CC(=O)NCC=C)(C3)C2", "fluorescence intensity": 4730}
{"smiles": "Cc1ccc(-c2nc3c(Cl)cc(C(F)(F)F)cn3c2Cc2cccc(Cl)c2)cc1", "fluorescence intensity": 5350}
{"smiles": "CC(NC(=O)c1ccco1)C(=O)Nc1nc(-c2ccccn2)cs1", "note": "(centres undefined)", "fluorescence intensity": "20700 (active)"}
{"smiles": "Cc1cc2c(c(=O)n1Cc1ccco1)C(c1ccccc1)C(C#N)=C(N)O2", "note": "(centres undefined)", "fluorescence intensity": "23400 (active)"}
{"smiles": "O=S(=O)(NCCc1ccccc1)c1ccccc1", "fluorescence intensity": 3470}
{"smiles": "Cc1ccc(CN(CC(=O)NC2CCCCC2)C(=O)c2csnn2)cc1", "fluorescence intensity": 5650}
{"smiles": "CSc1nc(-c2ccco2)nn1C(=O)c1ccccc1Cl", "fluorescence intensity": 4950}
{"smiles": "C=CCn1c(COc2ccccc2F)nnc1SCC(=O)N1CC(=O)Nc2ccccc21", "fluorescence intensity": "19900 (active)"}
{"smiles": "COc1cc(Cl)c(C)cc1NC(=O)CSc1nnc(-c2cccnc2)n1Cc1ccco1", "fluorescence intensity": "20700 (active)"}
{"smiles": "C#CCSc1nnc(-c2sc3ccccc3c2Cl)o1", "fluorescence intensity": "19600 (active)"}
{"smiles": "CCOC(=O)N1CCC(C(N)=O)CC1", "fluorescence intensity": 4320}
{"smiles": "O=S1(=O)C[C@@H](N2CCN(CCO)CC2)[C@H](COCc2ccccc2)N1", "fluorescence intensity": 4260}
{"smiles": "CC(C)C[C@@H](COCc1ccc(Cl)cc1)N1CCN(C(=O)c2ccc(Cl)cc2Cl)CCC1=O", "fluorescence intensity": 4700}
{"smiles": "COc1cccc(N(CC(=O)N2CCc3ccccc3C2)S(C)(=O)=O)c1", "fluorescence intensity": "22900 (active)"}
{"smiles": "N#Cc1ccc(C(c2ccc(C#N)cc2)n2cncn2)cc1", "fluorescence intensity": 5930}
{"smiles": "Cc1cccc(NC(=S)N2CCC(O)CC2)c1C", "fluorescence intensity": 4400}
{"smiles": "COc1ccc(CCNc2nc(C)cc(C)n2)cc1OC", "fluorescence intensity": 3430}
{"smiles": "CCOC(=O)c1cc2cc(OC)ccc2n1C1CCN(C)CC1", "fluorescence intensity": 5150}
{"smiles": "O=C(NCc1ccc(F)cc1F)[C@@H]1CCCN1C(=O)[C@@H]1CCCN1C(=O)c1cccc(Cl)c1", "fluorescence intensity": 6340}
{"smiles": "CCc1cc2cc(OC)ccc2nc1SCC(=O)Nc1cc(OC)c(OC)cc1C(=O)O", "fluorescence intensity": 4520}
{"smiles": "CC(C)(C)N1C(=O)c2c(C(=O)OCc3ccccc3)[nH]c(-c3ccccc3)c2C1=O", "fluorescence intensity": 5800}
{"smiles": "Cc1ccc(S(=O)(=O)NCC(=O)N2CCOCCOCCOCCOCC2)cc1", "fluorescence intensity": 3170}
{"smiles": "COc1cc(CO)c(C2(CO)CCCC2)cc1OC", "fluorescence intensity": 2910}
{"smiles": "Cc1ccc(C(NC(=O)C2CCN(CCOc3ccc(Cl)cc3Cl)CC2)c2ccccn2)cc1", "note": "(centres undefined)", "fluorescence intensity": 3690}
{"smiles": "CCCNC(=O)C1(C)CCN1C(=O)Cc1ccc(-c2ccccc2)cc1", "note": "(centres undefined)", "fluorescence intensity": 3250}
{"smiles": "C[C@H]1CN([C@@H](C)CO)C(=O)Cc2cc(NS(C)(=O)=O)ccc2O[C@@H]1CN(C)CC1CC1", "fluorescence intensity": 3570}
{"smiles": "O=C(CSc1nc2ccccc2o1)N1CCN(c2ccc(Cl)cc2)CC1", "fluorescence intensity": 6400}
{"smiles": "CC(C(=O)O)n1cnc2sc3c(c2c1=O)CCCC3", "note": "(centres undefined)", "fluorescence intensity": 4940}
{"smiles": "O=C(CSc1nnc(-c2ccccn2)n1-c1ccccc1)Nc1ccc2c(c1)OCO2", "fluorescence intensity": 2680}
{"smiles": "COc1ccc(C(=O)CN(C(=O)c2ccc(Cl)cc2)N2C(=O)c3ccccc3C2=O)cc1", "fluorescence intensity": "17500 (active)"}
{"smiles": "CC(C)C[C@H]1CNC(=O)C(=O)N1C[C@H]1CCCN1C[C@H](Cc1ccc(O)cc1)N1C[C@H](CC(C)C)N(CC2CCCCCC2)C(=O)C1=O", "fluorescence intensity": 4880}
{"smiles": "O=C(NN=Cc1ccccc1O)C(=O)NN=Cc1ccccc1O", "fluorescence intensity": 3880}
{"smiles": "O=C1NC[C@@H](CCCCN2CCN(CCc3ccc(O)cc3)C(=O)C2=O)N(CC2CCCCC2)C1=O", "fluorescence intensity": 6050}
{"smiles": "CC/S(CC1CC1(Cl)Cl)=N\\S(=O)(=O)c1ccc(C)cc1", "note": "(centres undefined)", "fluorescence intensity": "19500 (active)"}
{"smiles": "CN[C@H]1C[C@H]2c3cc(Oc4ccccc4C)ccc3CCN2C(=O)[C@H]1[C@H](C)O", "fluorescence intensity": 5280}
{"smiles": "COc1ccc(-n2ncc3c(N4CCCc5ccccc54)ncnc32)cc1", "fluorescence intensity": 11300}
{"smiles": "CCOC(=O)[C@]12CCC=C1N(CCC1=CCCCC1)C(=O)[C@H](CC(=O)NCc1ccc(C)o1)C2", "fluorescence intensity": 5770}
{"smiles": "Cc1noc(C)c1C(=O)Nc1ccccn1", "fluorescence intensity": "22800 (active)"}
{"smiles": "Cc1cccc(NC(=O)C2CCN(S(=O)(=O)c3cccc4cccnc34)CC2)c1", "fluorescence intensity": 5170}
{"smiles": "CCN(CC)C(=O)c1ccc(NC(=O)c2sccc2-c2ccccc2)cc1", "fluorescence intensity": 4580}
{"smiles": "COCCNc1nc(NCc2ccc(NC(C)=O)cc2)c2sccc2n1", "fluorescence intensity": 3410}
{"smiles": "O=c1[nH][nH]c2c1[C@H](c1ccc(Cl)cc1)O[C@H](CCc1ccccc1)C2", "fluorescence intensity": 5920}
